This is a sample that favours compounds with a hit; in the whole collection about 4.2% have one here.
tim23-1 inh: tim23-1 yeast growth inhibition; inhibition, % at 20 µM; S. cerevisiae tim23-1 growth, BacTiter-Glo luminescence, 24 h; actives 1.3% (n = 330,000);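 active = growth inhibition of the mutant yeast at or above 50%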;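 also: temperature-sensitive mutant grown at 25 °C; plate controls were DMSO-treated mutant yeast for no effect and medium wells lacking yeast for full effect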
tim10-1 inh: tim10-1 yeast growth inhibition | S. cerevisiae tim10-1 ts strain growth, BacTiter-Glo, 24 h | inhibition, % at 20 µM | actives 2.2% (n = 330,000) | AID 463190;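 active = inhibition of at least 40%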;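 also: mutant grown at 25 °C; 0% = DMSO wells with yeast and 100% = wells holding no yeast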
TIM10 inh: TIM10 yeast growth inhibition | actives 1.4% (n = 330,000) | inhibition, % at 10 µM | AID 463195 | S. cerevisiae TIM10 strain growth, BacTiter-Glo luminescence, 24 h;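 active = inhibition of 40% or more at the single tested concentration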;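 also: wild-type TIM10 isogenic control strain grown at permissive 25 °C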
NALP1 yeast inh: blocks the NALP1 inflammasome reconstituted in yeast; S. cerevisiae NALP1/ASC/caspase-1 growth, X-gal OD620, 72 h; inhibition, % at 10 µM; actives 0.61% (n = 280,000); AID 2071; in the data active = inhibition mostly above about 24%, no sharp cut-off; inactive = mostly below about 32%
NLRP3 yeast inh: inhibitors of NALP3 inflammasome in yeast; Yeast reconstituted NLRP3/ASC/caspase-1, beta-gal luminescence, 24 h; inhibition, % at 10 µM; actives 0.39% (n = 330,000); AID 2825;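 active = inhibition of 50% or more; inactive = inhibition below 50%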;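 also: plate controls were induced DMSO wells for no effect and uninduced yeast grown without galactose for full effect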
V-ATPase pHluor: regulators of yeast V-ATPase proton transport | AID 504577 | response, % at 10 µM | actives 0.37% (n = 350,000) | S. cerevisiae, pHLuorin cytosolic pH fluorescence; in the data active = response mostly above about 7.3%, no sharp cut-off; inactive = mostly below about 5.4%; also: actives read high
tim10-1 confirm: tim10-1 yeast growth inhibition, confirmed; S. cerevisiae tim10-1 ts strain growth, BacTiter-Glo, 24 h; actives 56% (n = 7,400); inhibition, % at 20 µM; shares compounds with tim10-1 inh;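 active = inhibition of yeast growth at or above a set limit in either of two repeat tests at 20 µM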;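 also: tim10-1 mutant grown at permissive 25 °C to find synthetic lethal compounds; 0% = DMSO yeast wells and 100% = medium wells without yeast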
TIM10 conf: TIM10 yeast growth inhibition, confirmed; inhibition, % at 10 µM; S. cerevisiae tim10 strain growth, BacTiter-Glo luminescence, 24 h; shares compounds with TIM10 inh; actives 63% (n = 4,600); AID 463215;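 active = inhibition of yeast growth at or above a set limit in either of two replicates at 10 µM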;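 also: this counterscreen used the strain with wild-type TIM10; 0% = yeast with DMSO and 100% = medium wells lacking yeast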
* = called active by the depositor.

`CC(C)C[C@H]1CN=C(Nc2ccccc2)N1CC1CCC(C(C)(C)C)CC1` (some centres undefined) gave tim23-1 inh 50, tim10-1 inh 43*, TIM10 inh 42*, NLRP3 yeast inh 33, V-ATPase pHluor 3, tim10-1 confirm 32* and TIM10 conf 42*.
For CCC(=O)N(Cc1ccco1)c1nc(C(=O)Nc2ccc(Cl)cc2)c(C)s1 the results were tim23-1 inh 35, tim10-1 inh 46*, TIM10 inh 44*, NLRP3 yeast inh 13, V-ATPase pHluor 4, tim10-1 confirm 35* and TIM10 conf 38*.
For N#CC(C#N)=C1NC2(CCCCC2)Cc2ccccc21 the results were tim23-1 inh 12, tim10-1 inh 20, TIM10 inh 24, NALP1 yeast inh 6, NLRP3 yeast inh 1 and V-ATPase pHluor -1.
Screening CCc1noc(C)c1C(=O)Nc1ncc(C)s1 returned tim23-1 inh -8, tim10-1 inh 4, TIM10 inh -21, NALP1 yeast inh -31, NLRP3 yeast inh 14 and V-ATPase pHluor -2.
For Oc1ccc(/C=N/Nc2nccnc2Cl)c(O)c1 the results were tim23-1 inh 47, tim10-1 inh 61*, TIM10 inh 70*, NALP1 yeast inh -20, NLRP3 yeast inh 12, V-ATPase pHluor 0, tim10-1 confirm 28* and TIM10 conf 54*.
`COc1ccc(NC(=O)Nc2cc3oc4ccccc4c3cc2OC)cc1` gave tim23-1 inh 4, tim10-1 inh 20, TIM10 inh 20, NALP1 yeast inh 17, NLRP3 yeast inh 22 and V-ATPase pHluor -1.
COc1ccc(OC)c(N(CC(=O)NCC2CCCO2)S(=O)(=O)c2ccccc2)c1 (centres undefined) was read as tim23-1 inh 19, tim10-1 inh 19, TIM10 inh 3, NALP1 yeast inh 19, NLRP3 yeast inh -5 and V-ATPase pHluor 1.
O=[N+]([O-])c1nn(-c2ccc3c(c2)OCCO3)n(O)c1=Nc1ccc(Cl)cc1 was read as tim23-1 inh 44, tim10-1 inh 24, TIM10 inh 20, NALP1 yeast inh -5, NLRP3 yeast inh 36 and V-ATPase pHluor 2.
`CCOC(=O)c1ccc(N2C(=O)CC(N3CCCC(C)C3)C2=O)cc1` (centres undefined) gave tim23-1 inh 28, tim10-1 inh 66*, TIM10 inh 46*, NALP1 yeast inh 105*, NLRP3 yeast inh 7, V-ATPase pHluor -1, tim10-1 confirm 66* and TIM10 conf 47*.
For CN(C)CCCN(C(=O)C1COc2ccccc2O1)c1nc2cc3c(cc2s1)OCO3 (centres undefined) the results were tim23-1 inh 40, tim10-1 inh 56*, TIM10 inh 55*, NALP1 yeast inh 22, NLRP3 yeast inh 23, V-ATPase pHluor 0, tim10-1 confirm 49* and TIM10 conf 44*.
Screening CCCNC(=S)Nc1ccc(Oc2ccccc2)cc1 returned tim23-1 inh 33, tim10-1 inh 42*, TIM10 inh 42*, NALP1 yeast inh 3, NLRP3 yeast inh 42, V-ATPase pHluor -1, tim10-1 confirm 21 and TIM10 conf 24.
For CC(C)Cn1c2c(c(O)c(C(=O)Nc3nccs3)c1=O)CCCC2 the results were tim23-1 inh 43, tim10-1 inh 43*, TIM10 inh 55*, NALP1 yeast inh -6, NLRP3 yeast inh 37, V-ATPase pHluor 5, tim10-1 confirm 39* and TIM10 conf 20.
`COc1ccc(-c2csc(NC(=O)CCNC(=O)c3ccco3)n2)cc1` gave V-ATPase pHluor -1.
Screening O=C(NC(=S)NCCC1=CCCCC1)c1ccccc1Br returned tim23-1 inh 34, tim10-1 inh 43*, TIM10 inh 46*, NALP1 yeast inh 4, NLRP3 yeast inh 2, V-ATPase pHluor -1, tim10-1 confirm 31* and TIM10 conf 41*.
`c1ccc(Cc2nn3c(C4COc5ccccc5O4)nnc3s2)cc1` (centres undefined) gave tim23-1 inh 41, tim10-1 inh -19, TIM10 inh 10, NALP1 yeast inh 25, NLRP3 yeast inh 18 and V-ATPase pHluor 2.
Screening O=C(NCc1ccccc1)C(c1ccncc1)N(C(=O)c1csnn1)c1cccc(F)c1 (centres undefined) returned tim23-1 inh 21, tim10-1 inh 4, TIM10 inh 2, NALP1 yeast inh 11, NLRP3 yeast inh 19 and V-ATPase pHluor 1.
Screening CC(=O)Nc1cccc(C(=O)Nc2cc(C(F)(F)F)ccc2-n2cncn2)c1 returned V-ATPase pHluor 2.
For Cc1ccccc1-n1c(SCC(=O)N(C)C2CCS(=O)(=O)C2)nnc1-c1ccncc1 (centres undefined) the results were tim23-1 inh 9, tim10-1 inh -1, TIM10 inh -8, NALP1 yeast inh -4, NLRP3 yeast inh 11 and V-ATPase pHluor -1.
For O=C(COc1ccc([N+](=O)[O-])cc1)NCc1ccncc1 the results were tim23-1 inh 1, tim10-1 inh 5, TIM10 inh -2, NALP1 yeast inh 18, NLRP3 yeast inh 7 and V-ATPase pHluor -1.
O=C(Nc1ccc(Cl)c(C(F)(F)F)c1)c1ccco1 was read as tim23-1 inh 44, tim10-1 inh 46*, TIM10 inh 51*, NALP1 yeast inh 27, NLRP3 yeast inh -45, V-ATPase pHluor 8, tim10-1 confirm 56* and TIM10 conf 12.
Screening CN(CCc1ccccn1)C(=O)CCC1CCCN(C(=O)NC2CCCCC2)C1 (centres undefined) returned tim23-1 inh 8, tim10-1 inh 4, TIM10 inh 11, NALP1 yeast inh 1, NLRP3 yeast inh 15 and V-ATPase pHluor 0.
For COc1ccc2[nH]c3c(c2c1)CCNC3(C)CCc1ccc(Cl)nc1 (centres undefined) the results were tim23-1 inh -15, tim10-1 inh 5, TIM10 inh 2, NALP1 yeast inh -1, NLRP3 yeast inh 7 and V-ATPase pHluor 4.
COc1ccc2cc3cc(C(=O)NCCCN4CCOCC4)oc3nc2c1 was read as tim23-1 inh 45, tim10-1 inh 58*, TIM10 inh 79*, NALP1 yeast inh 10, NLRP3 yeast inh -5, V-ATPase pHluor 3, tim10-1 confirm 67* and TIM10 conf 81*.
`CCCc1cc(-c2nc(-c3ccc(Cl)cc3)cs2)ccn1` gave tim23-1 inh 30, tim10-1 inh 47*, TIM10 inh 51*, NALP1 yeast inh 18, NLRP3 yeast inh -4, V-ATPase pHluor 0, tim10-1 confirm 45* and TIM10 conf 43*.

Screening results: PubChem BioAssay, several laboratories
